PMC7819943, “Rice protein-binding microarrays: a tool to detect cis-acting elements near promoter regions in rice”
The full ranking holds about 39,000 sequences; the median of “fluorescence intensity (a.u.)” is about 4,300, and the highest 2% start at about 39,000. The sample as a whole holds a higher share of the highest values than the screen did.

What follows are sequences tested against T1, OsSMF1 (Oryza sativa, UniProt Q6ZLB0 1-436) (assay: protein-binding microarray (RPBM); PBS, 2% BSA, 51.3 ng/ul salmon testes DNA, 50 uM zinc acetate, 200 nM TF, 25 C, 1 h; high values mean tight binding). Settings: protein: recombinant; tags: N-terminal polyhistidine and DsRed monomer fusion (pET32a); chain copies: 2; label: CyDye5-dUTP incorporated in the synthesized complementary strand; 3' TTTTT single-stranded linker to array surface; dsDNA, one strand shown.
T1 sequence: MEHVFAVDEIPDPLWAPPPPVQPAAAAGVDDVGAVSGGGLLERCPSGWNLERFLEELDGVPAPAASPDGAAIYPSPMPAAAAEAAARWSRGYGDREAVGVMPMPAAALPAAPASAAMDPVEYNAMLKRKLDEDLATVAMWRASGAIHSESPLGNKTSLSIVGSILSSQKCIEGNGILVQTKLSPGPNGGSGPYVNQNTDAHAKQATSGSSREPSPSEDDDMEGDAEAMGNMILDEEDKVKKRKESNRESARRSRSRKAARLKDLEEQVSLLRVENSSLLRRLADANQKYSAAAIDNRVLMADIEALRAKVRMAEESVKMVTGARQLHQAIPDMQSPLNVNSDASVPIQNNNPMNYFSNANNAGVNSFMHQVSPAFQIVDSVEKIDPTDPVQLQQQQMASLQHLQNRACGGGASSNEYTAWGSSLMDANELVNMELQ
Summary of the method: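 For the binding signal, per-feature fluorescence intensity was read in arbitrary units on an Axon 4000B scanner. Before scanning, a 2% BSA-blocked custom Agilent array made double-stranded with Cy5-dUTP was washed after 1 h at 25 °C with 200 nM protein and 50 µM zinc acetate. The proteins were Ni–NTA-purified transcription factors with N-terminal polyhistidine and DsRed fusions, expressed in E. coli BL21-CodonPlus.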

Q: With “CGGCTTACGGCCGCCTGTCGGGGAAGATGACTCCCTCTTCCGGAGTCACCTAGTGCAG” as the sequence, how does the binding signal read?
A: Its binding signal is 5050 fluorescence intensity (a.u.).

Q: For “TATCCAGGCGCACGACACTTGACAACTCTGTACTACGTAGCGGAGTCACCTAGTGCAG”, which binding signal is on record?
A: Its binding signal is 38900 fluorescence intensity (a.u.).

Q: “CTTCGTCTCCTCCTCCTCCACGTCATCCGCCTCCGCCTCCCGGAGTCACCTAGTGCAG” was tested. Which binding signal did it give?
A: The binding signal was 26000 fluorescence intensity (a.u.).

Q: “AATACCGACGTGTCTAGACCTCAGCGACACACTGGAGCGTCGGAGTCACCTAGTGCAG” was tested. Which binding signal did it give?
A: The binding signal was 5000 fluorescence intensity (a.u.).

Q: Which binding signal does the source give for “GAGTCGTTATCTGCATTGATGTGTCTCCTGACTCCTGAGACGGAGTCACCTAGTGCAG” here?
A: Its binding signal is 3840 fluorescence intensity (a.u.).

Q: For “TATAGTGGCAACGCATGCTGACGTTACGGTGTACCGCCGTCGGAGTCACCTAGTGCAG”, which binding signal is on record?
A: Its binding signal is 5900 fluorescence intensity (a.u.).

Q: “GATAATTAAGCTGATAGCGAGACATAACAAGCTCTGTTCTCGGAGTCACCTAGTGCAG” was tested. Which binding signal did it give?
A: Its binding signal is 49600 fluorescence intensity (a.u.).

Q: With “ACACCATGCGTATGATGCAATACCTATTGACTCCATTGAACGGAGTCACCTAGTGCAG” as the sequence, how does the binding signal read?
A: The binding signal was 3380 fluorescence intensity (a.u.).

Q: For “AGTAGGGAAAGTTACAACGCAGCCTAACGTGGGATAGCGGCGGAGTCACCTAGTGCAG”, which binding signal is on record?
A: The binding signal was 3980 fluorescence intensity (a.u.).

Q: For “CCACATGTCAGGATGCCACGTCATCTCTCTTTCCCCTCTTCGGAGTCACCTAGTGCAG”, which binding signal is on record?
A: The binding signal was 33600 fluorescence intensity (a.u.).

Q: For “TGTCATTGACTCACGTGGGTCCTACATGTCATTGAGCTTTCGGAGTCACCTAGTGCAG”, which binding signal is on record?
A: The binding signal was 10300 fluorescence intensity (a.u.).

Q: For “TACTTATCCAGATTCAAAAGATAAAATTTATTATATTATACGGAGTCACCTAGTGCAG”, which binding signal is on record?
A: Its binding signal is 12600 fluorescence intensity (a.u.).

Q: Which binding signal does the source give for “CTAAATCCTCGGGTCCACATGTCATACTCAGCCTCTTTACCGGAGTCACCTAGTGCAG” here?
A: The binding signal was 5460 fluorescence intensity (a.u.).

Q: For “GGTTTTAGCTGACGTGGCGCCTACGTGACAGTGTTGACCCCGGAGTCACCTAGTGCAG”, which binding signal is on record?
A: The binding signal was 32700 fluorescence intensity (a.u.).

Q: With “GAGGGGCGCGGGCGCCGAGCTCCATCTGGCGAGCAGGGTACGGAGTCACCTAGTGCAG” as the sequence, how does the binding signal read?
A: Its binding signal is 42200 fluorescence intensity (a.u.).

Q: How did the binding signal turn out when “TCGGCGCCGCGCCGCGCCACGGAGGGTGTCACGAGACCGCCGGAGTCACCTAGTGCAG” was run?
A: Its binding signal is 4790 fluorescence intensity (a.u.).

Q: With “ACGACATGCGTGCAAATGCATTGTAAATTTGTAATACGGCCGGAGTCACCTAGTGCAG” as the sequence, how does the binding signal read?
A: Its binding signal is 22300 fluorescence intensity (a.u.).

Q: How did the binding signal turn out when “AAATTTTAATACGTGTAGCATTGCTCCCGGTAATGTATTTCGGAGTCACCTAGTGCAG” was run?
A: The binding signal was 3700 fluorescence intensity (a.u.).

Q: For “CGTCCGGCGTCGGCGTGGACGGGTCGGCGCGGCGCCCCACCGGAGTCACCTAGTGCAG”, which binding signal is on record?
A: The binding signal was 3650 fluorescence intensity (a.u.).

Q: With “GAACGGAACGCAACGTGCGGAGAGAGAGCGAGAGAGAAGCCGGAGTCACCTAGTGCAG” as the sequence, how does the binding signal read?
A: Its binding signal is 30600 fluorescence intensity (a.u.).

Q: Which binding signal does the source give for “CTCCCCACTCACTGCCAGGTGGGCCCACCTTGTCGGATTACGGAGTCACCTAGTGCAG” here?
A: Its binding signal is 3530 fluorescence intensity (a.u.).

Q: “CCAACCCATCTCCACCGTCCATCTCCATCCGACGCCTCCCCGGAGTCACCTAGTGCAG” was tested. Which binding signal did it give?
A: The binding signal was 24300 fluorescence intensity (a.u.).

Q: With “TCCCGCATGTGTTGTGTGATGTGTCTCGTCTCCGCCACCACGGAGTCACCTAGTGCAG” as the sequence, how does the binding signal read?
A: The binding signal was 7960 fluorescence intensity (a.u.).

Q: How did the binding signal turn out when “GGATGCATGCATGCTGATGATGTCAGGCTGATACGTGCGTCGGAGTCACCTAGTGCAG” was run?
A: The binding signal was 7340 fluorescence intensity (a.u.).

Q: With “AGTTAATGGAGGAGCCACCGCCACGTAAGTGCCACGTAGGCGGAGTCACCTAGTGCAG” as the sequence, how does the binding signal read?
A: Its binding signal is 56200 fluorescence intensity (a.u.).

Q: With “GCCACGGTCTCGTTGTGATGTTGTGATATTAGGTTCACTGCGGAGTCACCTAGTGCAG” as the sequence, how does the binding signal read?
A: Its binding signal is 46600 fluorescence intensity (a.u.).

Q: For “TTTTAGGTAGAATGGTCCTGTTGGATCATCATATCAATGACGGAGTCACCTAGTGCAG”, which binding signal is on record?
A: The binding signal was 43400 fluorescence intensity (a.u.).

Q: How did the binding signal turn out when “TACAGTATGTTGTGGAAGGCCTTTGAATTATATTGCATTACGGAGTCACCTAGTGCAG” was run?
A: The binding signal was 49000 fluorescence intensity (a.u.).

Q: For “CAGCAGCAACGAAATCAGAACGAGGCGCAGGAAGAAGAAACGGAGTCACCTAGTGCAG”, which binding signal is on record?
A: Its binding signal is 28000 fluorescence intensity (a.u.).

Q: Which binding signal does the source give for “AAACAAAGTGGCACAGATAAAATGGAACATAGAAGTGGCACGGAGTCACCTAGTGCAG” here?
A: The binding signal was 40700 fluorescence intensity (a.u.).

Q: Which binding signal does the source give for “GCGGCGCCTCCGGGAAGCGCGGCGCCGCGTCCTCCTCCTCCGGAGTCACCTAGTGCAG” here?
A: The binding signal was 3170 fluorescence intensity (a.u.).

Q: “ACTCTGCCGGCAGGCGTACGTGTGTCCCGGCATTTGGTCGCGGAGTCACCTAGTGCAG” was tested. Which binding signal did it give?
A: Its binding signal is 4500 fluorescence intensity (a.u.).

Q: How did the binding signal turn out when “ATTGAAGCCTATTTATTGGTAATACGTAATCTAGATTTGACGGAGTCACCTAGTGCAG” was run?
A: The binding signal was 3700 fluorescence intensity (a.u.).

Q: “TCTTGACATCCGGAATCATCACGCTCTTCCCAATCGAGGTCGGAGTCACCTAGTGCAG” was tested. Which binding signal did it give?
A: The binding signal was 3680 fluorescence intensity (a.u.).

Q: How did the binding signal turn out when “GGGCCAATCTAGTTGTCAACTTCTACTACTGCTAGGAGGACGGAGTCACCTAGTGCAG” was run?
A: The binding signal was 3410 fluorescence intensity (a.u.).

Q: How did the binding signal turn out when “GACGACCTTGGCACCCAGCTTCCGTCACTCGCTCGCCGCGCGGAGTCACCTAGTGCAG” was run?
A: The binding signal was 3220 fluorescence intensity (a.u.).

Q: For “GACCCCGGTTTTGTCCCACGTGGCGGCTGACTCAGCGTGGCGGAGTCACCTAGTGCAG”, which binding signal is on record?
A: Its binding signal is 22500 fluorescence intensity (a.u.).

Q: “TGTCAATAATGCATCCTGCAGCTAACATCAAATGACATGGCGGAGTCACCTAGTGCAG” was tested. Which binding signal did it give?
A: The binding signal was 3150 fluorescence intensity (a.u.).

Q: With “GTACATCAAACATTATCAATATCGGACACATAATCCATTGCGGAGTCACCTAGTGCAG” as the sequence, how does the binding signal read?
A: The binding signal was 3850 fluorescence intensity (a.u.).

Q: Which binding signal does the source give for “ACAGGTGCACGCACACGTGCCGCATCAACCAGACAGCCACCGGAGTCACCTAGTGCAG” here?
A: The binding signal was 3360 fluorescence intensity (a.u.).

Q: With “TAATTGTGATCAAAATTGTAACAAATGCACGGTCATTAAGCGGAGTCACCTAGTGCAG” as the sequence, how does the binding signal read?
A: The binding signal was 3320 fluorescence intensity (a.u.).

Q: Which binding signal does the source give for “GCAGAGGCGGCGAGGCTCGGCTTCTTCTCGAACGGCGCCGCGGAGTCACCTAGTGCAG” here?
A: Its binding signal is 27600 fluorescence intensity (a.u.).

Q: How did the binding signal turn out when “CAAGTGATAATCTATACCTAGTTGATGATGCCAATATCATCGGAGTCACCTAGTGCAG” was run?
A: The binding signal was 4340 fluorescence intensity (a.u.).
